Results filed as inconclusive are left out. Calls of active or inactive are those of the source. Unless noted, calls follow the shape of the dose curve; as a rule, active = well fitted curve in the direction sought with a large enough effect in the repeat runs; inconclusive = weak or mixed curves; inactive = no such curve, though single readings can be large; an effect the other way counts as inactive or inconclusive.
Assays:
[1] = target: Aryl hydrocarbon receptor (Homo sapiens) (UniProt P35869); experiment: qHTS assay to identify small molecule that activate the aryl hydrocarbon receptor (AhR) signaling pathway (AID 743085); also: nearly all actives have a fitted effect of over 15% in size; also: potency is read from the fitted curve at half-maximal effect;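 as to activation: HG2L7.5c1 human HepG2 liver cells with stably integrated DRE-driven firefly reporter; series mostly up to about 70 µM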
Summary of the method: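 Reporter assay in engineered HepG2 line HG2L7.5c1, whose plasmid carries twenty dioxin responsive elements upstream of firefly luciferase. Treatment lasted 24 h at 37C; ONE-Glo luminescence gauged induction.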

[2] = qHTS assay to identify small molecule that activate the aryl hydrocarbon receptor (AhR) signaling pathway - cell viability counter screen (AID 743086); also: nearly all actives have a fitted effect of over 45% in size; also: potency is read from the fitted curve at half-maximal effect
Summary of the method: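 Cytotoxicity counter screen: CellTiter-Fluor signal (30 min, 37 C) in 4000 HepG2 cells/well carrying the DRE-luciferase reporter, following 24 h compound exposure at 37 C.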

[3] = qHTS assay to identify small molecule antagonists of the peroxisome proliferator-activated receptor gamma (PPARg) signaling pathway - cell viability counter screen (AID 743194); also: nearly all actives have a fitted effect of over 55% in size; also: potency is read from the fitted curve at half-maximal effect
Summary of the method: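 Viability was measured as CellTiter-Glo luminescence in GeneBLAzer PPARg UAS-bla HEK293H cells. These cells had been exposed 17 h at 37 C to compounds together with rosiglitazone at 50 nM final, with the beta-lactamase readout taken in the same wells.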

[4] = qHTS assay for small molecule agonists of the antioxidant response element (ARE) signaling pathway - cell viability counter screen (AID 743203; calls by dose curve; also: nearly all actives have a fitted effect of over 55% in size; also: potency is read from the fitted curve at half-maximal effect)
Summary of the method: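 Parallel cytotoxicity read-out for the ARE-bla screen: HepG2 reporter cells, 16 hrs with compounds, then CellTiter-Glo luminescence.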

[5] = qHTS assay for small molecule activators of the heat shock response signaling pathway - cell viability counter screen (AID 743209); also: nearly all actives have a fitted effect of over 50% in size; also: potency is read from the fitted curve at half-maximal effect
Summary of the method: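 To flag cytotoxic compounds, HSE-bla HeLa cells plated at 1500 cells/well were dosed for 5 h at 37 C, followed by the reporter FRET read and then CellTiter-Glo, with luminescence recorded 30 min after reagent addition.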

[6] = qHTS assay to identify small molecule antagonists of the peroxisome proliferator-activated receptor delta (PPARd) signaling pathway - cell viability counter screen (AID 743213); also: nearly all actives have a fitted effect of over 50% in size; also: potency is read from the fitted curve at half-maximal effect
Summary of the method: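 In this counter screen, HEK293H cells carrying a UAS-beta-lactamase reporter are co-treated with test compounds and 300 nM L165041 (final) for 17 h at 37 C; cell viability is quantified by CellTiter-Glo luminescence.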

[7] = target: Peroxisome proliferator-activated receptor delta (Homo sapiens) (UniProt Q03181); experiment: qHTS assay to identify small molecule antagonists of the peroxisome proliferator-activated receptor delta (PPARd) signaling pathway (AID 743215; active = well fitted inhibition curve with a large enough effect in the signal ratio in the repeat runs, not every such curve was filed as active; the % refers to the signal ratio;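 also: cells stimulated with agonist L165041 at 300 nM final during compound exposure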; also: potency is read from the fitted curve at half-maximal effect)
Summary of the method: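 Screen format: qHTS, antagonist mode. HEK293H PPARd-bla cells received compound and 300 nM L165041 (final), 17 h, 37 C. Beta-lactamase detected via FRET substrate fluorescence, 2 h, room temperature.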

[8] = qHTS assay to identify small molecule agonists of the farnesoid-X-receptor (FXR) signaling pathway - cell viability counter screen (AID 743218); also: nearly all actives have a fitted effect of over 45% in size; also: potency is read from the fitted curve at half-maximal effect
Summary of the method: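 Same-well cytotoxicity check on FXR-UAS-bla HEK 293T cells: 5 h attachment, 16 h compound at 37 C, CellTiter-Glo luminescence read at room temperature after 30 min.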

[9] = qHTS assay to identify small molecule antagonists of the farnesoid-X-receptor (FXR) signaling pathway - cell viability counter screen (AID 743221; active = well fitted cell-killing curve with a large enough effect in the repeat runs, not every such curve was filed as active; also: nearly all actives have a fitted effect of over 50% in size; also: potency is read from the fitted curve at half-maximal effect)
Summary of the method: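 CellTiter-Glo, 30 min RT, luminescence; same wells as the LiveBLAzer FRET read. Cells: FXR-UAS-bla HEK 293T. Treatment: compound with chenodeoxycholic acid 50 uM final, 16 h at 37 C.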

[10] = qHTS assay to identify small molecule agonists of the vitamin D receptor (VDR) signaling pathway - cell viability counter screen (AID 743224); also: nearly all actives have a fitted effect of over 50% in size; also: potency is read from the fitted curve at half-maximal effect
Summary of the method: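 Counter screen for cytotoxicity: VDR-bla cells at 2,000 cells/well, 16 h compound exposure, then CellTiter-Glo luminescence after the beta-lactamase measurement.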

[11] = qHTS assay to identify small molecule agonists of the peroxisome proliferator-activated receptor delta (PPARd) signaling pathway - cell viability counter screen (AID 743211); also: nearly all actives have a fitted effect of over 55% in size; also: potency is read from the fitted curve at half-maximal effect
Summary of the method: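 Multiplexed format: after the 2 h room-temperature LiveBLAzer B/G FRET step, CellTiter-Glo was added to the same wells. Luminescence after 30 min gave cell viability; compound exposure was 17 h at 37C.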

[12] = target: Vitamin D3 receptor (Homo sapiens) (UniProt P11473); experiment: qHTS assay to identify small molecule agonists of the vitamin D receptor (VDR) signaling pathway (AID 743222; calls by dose curve)
Summary of the method: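 Using LiveBLAzer B/G FRET detection, agonism was scored in VDR-bla cells exposed overnight (16 h, 37C) to DMSO-dissolved compounds; substrate incubation was 2 h at room temperature.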

[13] = target: Peroxisome proliferator-activated receptor delta (Homo sapiens) (UniProt Q03181); experiment: qHTS assay to identify small molecule agonists of the peroxisome proliferator-activated receptor delta (PPARd) signaling pathway (AID 743212; calls by dose curve;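 also: HEK293H cells with PPARd UAS beta-lactamase reporter GeneBLAzer system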)
Summary of the method: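 Steps: seed PPARd-bla HEK293H cells; incubate 5 h, 37 C, 5% CO2; add compounds in DMSO; incubate, 37 C; add LiveBLAzer B/G FRET substrate; hold 2 h at room temperature; measure fluorescence.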

[14] = target: Bile acid receptor (Homo sapiens) (UniProt Q96RI1); experiment: qHTS assay to identify small molecule antagonists of the farnesoid-X-receptor (FXR) signaling pathway (AID 743217; active = well fitted inhibition curve with a large enough effect in the signal ratio in the repeat runs, not every such curve was filed as active; the % refers to the signal ratio)
Summary of the method: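 Quantitative HTS, beta-lactamase reporter format: FXR-UAS-bla HEK 293T cells co-treated 16 h at 37 °C with compounds and 50 uM final chenodeoxycholic acid, then read by B/G FRET fluorescence.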

[15] = target: Bile acid receptor (Homo sapiens) (UniProt Q96RI1); experiment: qHTS assay to identify small molecule agonists of the farnesoid-X-receptor (FXR) signaling pathway (AID 743220; active = well fitted activation curve with a large enough effect in the signal ratio in the repeat runs, not every such curve was filed as active; the % refers to the signal ratio)
Summary of the method: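 FXR-UAS-bla HEK 293T cells carrying a UAS-driven beta-lactamase reporter were plated for 5 h at 37C/5% CO2, then exposed to DMSO-dissolved Tox21 10K compounds for 16 h at 37C. A LiveBLAzer B/G FRET substrate was loaded for 2 h at room temperature before fluorescence reading.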

[16] = qHTS assay for small molecule agonists of the antioxidant response element (ARE) signaling pathway (AID 743202; active = well fitted activation curve with a large enough effect in the signal ratio in the repeat runs, not every such curve was filed as active; the % refers to the signal ratio)
Summary of the method: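 Beta-lactamase reporter activity, read as fluorescence intensity, reflects ARE/Nrf2 pathway induction in HepG2 cells after 16 h compound exposure at 37 C; substrate loading was 2 h at room temperature.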

[17] = qHTS assay for small molecule activators of the heat shock response signaling pathway (AID 743210; active = well fitted activation curve with a large enough effect in the signal ratio in the repeat runs, with a control signal flat, not every such curve was filed as active; the % refers to the signal ratio;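 also: HeLa cells with beta-lactamase reporter driven by heat shock elements; series mostly up to about 63 µM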)
Summary of the method: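 Fluorescence from a cleaved B/G FRET substrate (2.5 h, room temp) reports HSE-driven beta-lactamase in HeLa cells treated 5 h at 37 C with DMSO-dissolved compounds.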

Measured: Potency

Chain of Peroxisome proliferator-activated receptor delta (Homo sapiens) (Q03181 whole entry, looked up): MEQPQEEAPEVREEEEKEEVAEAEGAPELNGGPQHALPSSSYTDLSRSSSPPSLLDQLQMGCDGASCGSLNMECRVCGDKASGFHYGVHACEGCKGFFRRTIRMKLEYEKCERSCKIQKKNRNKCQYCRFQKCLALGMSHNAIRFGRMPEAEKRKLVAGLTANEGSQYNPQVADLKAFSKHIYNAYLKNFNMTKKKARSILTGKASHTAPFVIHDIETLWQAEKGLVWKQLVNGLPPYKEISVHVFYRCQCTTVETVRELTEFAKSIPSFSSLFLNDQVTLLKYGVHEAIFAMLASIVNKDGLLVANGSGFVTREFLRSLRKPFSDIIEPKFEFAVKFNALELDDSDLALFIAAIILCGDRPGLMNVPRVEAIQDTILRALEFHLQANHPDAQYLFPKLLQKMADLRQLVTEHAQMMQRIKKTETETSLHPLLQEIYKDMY
Chain of Vitamin D3 receptor (Homo sapiens) (P11473 whole entry, looked up): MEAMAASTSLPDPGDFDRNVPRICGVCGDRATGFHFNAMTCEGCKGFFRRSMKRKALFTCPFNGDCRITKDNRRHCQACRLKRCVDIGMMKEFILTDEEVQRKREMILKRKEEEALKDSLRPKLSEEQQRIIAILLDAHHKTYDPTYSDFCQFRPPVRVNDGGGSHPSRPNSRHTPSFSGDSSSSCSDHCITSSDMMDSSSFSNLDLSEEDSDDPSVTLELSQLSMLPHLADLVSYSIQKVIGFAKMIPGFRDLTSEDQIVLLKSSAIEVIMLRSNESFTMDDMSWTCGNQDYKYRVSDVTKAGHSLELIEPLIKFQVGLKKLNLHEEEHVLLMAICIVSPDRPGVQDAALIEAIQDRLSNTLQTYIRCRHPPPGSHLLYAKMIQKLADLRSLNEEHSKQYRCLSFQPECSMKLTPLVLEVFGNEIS
Chain of Aryl hydrocarbon receptor (Homo sapiens) (P35869 whole entry, looked up): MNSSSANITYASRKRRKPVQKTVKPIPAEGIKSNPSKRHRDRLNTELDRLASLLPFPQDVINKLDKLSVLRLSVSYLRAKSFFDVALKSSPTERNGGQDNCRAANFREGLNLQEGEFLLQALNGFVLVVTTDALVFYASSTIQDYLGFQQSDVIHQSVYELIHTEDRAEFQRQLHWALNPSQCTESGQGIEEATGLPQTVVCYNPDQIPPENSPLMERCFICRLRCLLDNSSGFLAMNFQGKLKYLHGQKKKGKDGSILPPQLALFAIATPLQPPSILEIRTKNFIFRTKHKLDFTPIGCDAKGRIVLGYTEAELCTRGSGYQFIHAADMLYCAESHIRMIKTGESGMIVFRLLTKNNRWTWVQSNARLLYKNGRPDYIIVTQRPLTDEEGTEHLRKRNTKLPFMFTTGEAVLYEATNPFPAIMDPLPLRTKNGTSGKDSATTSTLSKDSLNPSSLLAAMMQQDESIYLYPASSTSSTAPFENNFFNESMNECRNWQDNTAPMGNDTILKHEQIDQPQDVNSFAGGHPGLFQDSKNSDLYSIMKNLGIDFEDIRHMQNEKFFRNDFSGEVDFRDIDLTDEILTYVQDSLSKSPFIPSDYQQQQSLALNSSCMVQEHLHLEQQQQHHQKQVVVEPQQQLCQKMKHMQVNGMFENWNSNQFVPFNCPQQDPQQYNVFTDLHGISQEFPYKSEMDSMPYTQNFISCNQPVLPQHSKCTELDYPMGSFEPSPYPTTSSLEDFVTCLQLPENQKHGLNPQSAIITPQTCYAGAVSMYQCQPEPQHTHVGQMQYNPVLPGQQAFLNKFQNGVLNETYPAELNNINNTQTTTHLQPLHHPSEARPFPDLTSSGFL
Chain of Bile acid receptor (Homo sapiens) (Q96RI1 whole entry, looked up): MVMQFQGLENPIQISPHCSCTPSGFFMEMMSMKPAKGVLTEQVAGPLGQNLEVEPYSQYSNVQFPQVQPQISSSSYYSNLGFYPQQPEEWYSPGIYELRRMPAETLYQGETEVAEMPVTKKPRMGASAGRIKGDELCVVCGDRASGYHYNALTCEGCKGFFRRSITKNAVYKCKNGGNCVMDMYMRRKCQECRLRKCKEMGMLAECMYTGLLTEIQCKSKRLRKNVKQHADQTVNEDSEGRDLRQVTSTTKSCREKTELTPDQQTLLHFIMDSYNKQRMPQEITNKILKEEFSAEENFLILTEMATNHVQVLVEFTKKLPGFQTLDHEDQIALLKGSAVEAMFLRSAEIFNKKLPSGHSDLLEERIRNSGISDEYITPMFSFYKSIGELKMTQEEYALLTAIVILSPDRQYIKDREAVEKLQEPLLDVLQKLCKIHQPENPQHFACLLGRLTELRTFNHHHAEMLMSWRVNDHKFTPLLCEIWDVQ

C=CC(=O)OCCn1c(=O)n(CCOC(=O)C=C)c(=O)n(CCOC(=O)C=C)c1=O
active: [2] 38.6 µM | [3] 13.8 µM | [4] 54.5 µM | [5] 13.8 µM | [6] 19.5 µM | [7] 13.8 µM | [8] 24.5 µM | [9] 34.7 µM | [10] 49 µM
inactive: [1]

Clc1ccc2n[nH]nc2c1
inactive: [1] | [2] | [3] | [4] | [5] | [11] | [6] | [7] | [8] | [9] | [12] | [10]

NC(=O)CC[C@@H]1NC(=O)[C@H](Cc2ccccc2)NC(=O)[C@H](Cc2ccc(O)cc2)NC(=O)CCSSC[C@@H](C(=O)N2CCC[C@H]2C(=O)N[C@@H](CCCN=C(N)N)C(=O)NCC(N)=O)NC(=O)[C@H](CC(N)=O)NC1=O
inactive: [1] | [2] | [3] | [4] | [5] | [11] | [6] | [8] | [9] | [12] | [10]

NNc1nc(-c2ccc(N)cc2)cs1
active: [1] 12.2 µM | [8] 6.92 µM
inactive: [2] | [3] | [4] | [5] | [13] | [6] | [7] | [14] | [15] | [9] | [12] | [10]

CCCC/C=C/CCCCO
inactive: [1] | [2] | [3] | [16] | [4] | [6] | [9] | [12] | [10]

C=CC(=O)OCC(CO)(COCC(COC(=O)C=C)(COC(=O)C=C)COC(=O)C=C)COC(=O)C=C
active: [2] 6.04 µM | [3] 3.05 µM | [4] 8.53 µM | [5] 2.72 µM | [11] 3.05 µM | [6] 5.43 µM | [7] 4.31 µM | [8] 4.31 µM | [9] 9.65 µM | [10] 3.84 µM
inactive: [1] | [12]

Fc1ccc([C@@H]2CCNC[C@H]2COc2ccc3c(c2)OCO3)cc1
active: [2] 26.6 µM | [4] 29.8 µM | [11] 13.3 µM
inactive: [1] | [3] | [5] | [17] | [13] | [14] | [15]

OC1(c2ccc(Cl)c(C(F)(F)F)c2)CCN(CCCC(c2ccc(F)cc2)c2ccc(F)cc2)CC1
inactive: [1]
active: [2] 21.1 µM | [3] 8.41 µM | [4] 5.96 µM | [5] 7.5 µM | [11] 4.73 µM | [6] 11.9 µM | [7] 26.6 µM | [8] 9.44 µM | [9] 26.6 µM | [10] 13.3 µM

CC(C)(C)C(=O)OCOC(=O)[C@@H]1N2C(=O)[C@@H](NC(=O)[C@H](N)c3ccccc3)[C@H]2SC1(C)C
inactive: [1] | [2] | [3] | [4] | [5] | [11] | [13] | [7] | [14] | [8] | [15] | [9] | [12] | [10]

From PubChem BioAssay (Tox21)
